# Screening data: PubChem, National Center for Advancing Translational Sciences (NCATS)
# GLS inhibitor: qHTS for Inhibitors of Glutaminase (GLS); 410,000 compounds, 0.21% hits; AID 624170, 2012; Potency, µM (top dose mostly 45.5 µM), for the others: top-dose activity change, negative = inhibition, hits mostly inhibitors; GLS enzymatic activity, qHTS titration; Glutaminase kidney isoform, mitochondrial (Homo sapiens), O94925; also: % is scaled to controls: 0 for no effect and ±100 for the full control effect
#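 Read-out is an Amplex red fluorescence increase coupled through glutamate oxidase and HRP, measured before and after 30 min room-temperature incubation. hKGA is in 45 mM KH2PO4 (pH 8.2) with 0.02% Tween-20; glutamine added as 1mM solution.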
# Mito fusion act: qHTS Assay for Small Molecule Inhibitors of Mitochondrial Division or Activators of Mitochondrial Fusion; S. cerevisiae fusion-defective mutant growth rescue, CellTiterGlo 48 h; Potency, µM (series often up to 46.1 µM), inactives show at the highest dose growth rescue (activation), usual class: activators; 320,000 compounds, 0.23% hits; also: % of control where 0% means no effect; nearly all actives have a fitted effect of over 45% in size
#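 Growth-rescue viability read-out: after 48 h at the non-permissive 37C in glycerol/ethanol YPEG, yeast mitochondrial fusion mutants are measured by CellTiterGlo luminescence; compounds (23 nl pinned per well) restoring growth score as division inhibitors or fusion activators.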
# KAT2A inh: qHTS Assay for Inhibitors of GCN5L2; GCN5L2 HAT assay, ThioGlo1 CoA-SH fluorescence; 390,000 compounds, 0.21% hits; Potency, µM (top dose mostly 58.9 µM), inactives show at the highest dose activity change, negative = inhibition, usual class: inhibitors; Histone acetyltransferase KAT2A (Homo sapiens), Q92830; also: % is scaled to controls: 0 for no effect and ±100 for the full control effect
#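 Free CoA generated was detected with ThioGlo1 (50uM) fluorescence at Ex340nm/Em540nm, read immediately and after 20 min at room temperature. Enzyme, 20 nM in HEPES pH 7.5 buffer, saw compounds 15 min before adding 75uM H3(1-25) peptide and 70uM acetyl-CoA.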
# VDR inh: Inhibitors of the vitamin D receptor (VDR): qHTS; VDR-SRC2-3 peptide fluorescence polarization, 2 h; Potency, µM, for inactives: max response, negative = inhibition, hits mostly inhibitors; 400,000 compounds, 0.93% hits; also: % is scaled to controls: 0 for no effect and ±100 for the full control effect
# Target sequence (P11473 whole entry, looked up): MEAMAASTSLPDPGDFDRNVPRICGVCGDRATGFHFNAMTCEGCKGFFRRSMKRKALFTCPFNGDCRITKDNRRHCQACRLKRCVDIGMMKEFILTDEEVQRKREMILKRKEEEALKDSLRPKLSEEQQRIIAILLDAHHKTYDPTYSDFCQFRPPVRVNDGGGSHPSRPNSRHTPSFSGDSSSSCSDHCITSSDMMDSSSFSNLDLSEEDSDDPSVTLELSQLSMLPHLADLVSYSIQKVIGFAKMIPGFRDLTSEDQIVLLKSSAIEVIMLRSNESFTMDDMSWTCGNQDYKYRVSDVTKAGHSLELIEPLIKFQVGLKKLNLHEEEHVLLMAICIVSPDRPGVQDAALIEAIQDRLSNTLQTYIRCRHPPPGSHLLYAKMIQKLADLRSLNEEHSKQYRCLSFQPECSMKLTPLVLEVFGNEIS
#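 The screen uses fluorescence polarization to detect compounds that interfere with recruitment of the SRC2-3 coactivator peptide to VDR; plates are read after 2 h at room temperature.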
# PLK1 PBD block: qHTS for Inhibitors of PLK1-PDB (polo-like kinase 1 - polo-box domain): Primary Screen. Serine/threonine-protein kinase PLK1 (Homo sapiens), P53350. Plk1 PBD binding of FITC phosphopeptide, fluorescence polarization. Potency, µM, for the others: max response, negative = inhibition, hits mostly inhibitors. 360,000 compounds, 2.8% hits. AID 720504, 2013; also: series mostly up to about 57 µM; % is scaled to controls: 0 for no effect and ±100 for the full control effect; nearly all actives have a fitted effect of over 65% in size
# PKM2 activator: qHTS Assay for Activators of Human Muscle isoform 2 Pyruvate Kinase; Pyruvate kinase PKM (Homo sapiens), P14618; purified PKM2, Kinase-Glo ATP luminescence, activation; response scale: 0% is enzyme alone, no compound; Potency, µM (series often up to 57.5 µM), inactives show top-dose activation, hits mostly activators; 260,000 compounds, 0.34% hits; AID 1631, 2009; also: % is scaled to controls: 0 for no effect and ±100 for the full control effect; nearly all actives have a fitted effect of over 55% in size
#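 Purified hPK-M2 (>95%) run at intermediate activity with 0.1 mM ADP and 0.5 mM PEP in 50 mM imidazole pH 7.2, KCl, MgCl2; 1 h room temperature. ATP formed read by Kinase-Glo luminescence; normalized to uninhibited and no-enzyme controls.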
# Numbers without * were called inactive; ? = inconclusive; . = not tested or not shown; [ ] = remark or other dose. A selection: hits, their analogues and other compounds. The true share with any hit is near 3.4%. Calls follow the shape of the dose curve; as a rule, active = well fitted curve in the direction sought with a large enough effect; inconclusive = small, poorly fitted or top-dose-only effect, or another doubt; inactive = no such curve, though single readings can be large; an effect the other way counts as inactive or inconclusive. Potency is read from the fitted curve at half-maximal effect.
SMILES,GLS inhibitor,Mito fusion act,KAT2A inh,VDR inh,PLK1 PBD block,PKM2 activator
Cc1ccccc1-c1ccc2ncnc(N(C)Cc3ccco3)c2c1,.,.,-24.4%,31.6µM*,.,.
CN(CCCNC(=O)Cn1ncc2c([nH]c3ccccc32)c1=O)Cc1ccccc1,0.5%,.,-7.7%,4.6%,.,.
C[C@H](N)CCCC(C)(C)O,.,.,4.3%[21.4 µM],-5.0%,.,.
Cc1ccc(-c2cc(-c3ccccc3)c(C#N)c(N)n2)o1,42.4%,1.1%,?,?,21.2µM*,?
Cc1cc(/C=C2/C(=O)NN(c3ccccc3)C2=O)c(C)n1-c1cccc(O)c1,0.1%,-10.2%,-6.2%,10.7%,-23.8%,-4.8%
CC(NC(=O)C1CCCN1C(=O)CN)C(=O)O (stereo unspecified),.,.,0.5%,-2.3%,.,.
CCNc1ncc2nc(-c3cccs3)c(=O)n(Cc3cccc(OC)c3)c2n1,.,.,-5.1%,-14.1%,.,.
COc1ccc(C(=O)OCC2CC(c3ccccc3)=NO2)cc1OC (stereo unspecified),?,2.7%,-15.4%,?,10.6µM*,-5.0%
COc1cc2c(cc1OC)C(=O)OC2,.,.,-4.9%,5.8%,.,.
Cn1c(N2CCCC2)nc2c1c(=O)n(Cc1ccc(Cl)cc1)c(=O)n2C,12.6µM*,-3.5%,-5.8%,1.3%,-1.2%,-4.1%
CN1Cc2c(C(=O)OC(C)(C)C)ncn2-c2ccsc2C1=O,.,.,-3.0%,-1.9%,.,.
Cc1ccc(CNC(=O)c2ccc3c(c2)NC(=O)C(CS(=O)(=O)Cc2ccc(F)cc2)N3)cc1 (stereo unspecified),12.6µM*,.,-0.3%,10.5%,.,.
O=C(O)c1ccc(COc2ccccc2C=C2C(=O)c3ccccc3C2=O)cc1,-9.9%,-2.5%,-7.1%,?,0.474µM*,-0.7%
CC(=O)N1CCN(C(=O)c2cccc(S(=O)(=O)N3CCN(c4ccc(F)cc4)CC3)c2)CC1,-7.6%,-0.8%,-1.2%,-5.4%,-5.5%,.
Cc1c(/C=N/Nc2ccc(F)cc2)c(O)n(C)c(=O)c1C#N,21.0%,-3.3%,-20.1%,-15.4%,18.9µM*,5.0%
COc1ccc(CN(C)CC(=O)Nc2ccc(SC(F)F)cc2)cc1OC,1.8%,-4.5%,-4.9%,-19.5%,26.7µM*,3.5%
Cc1ccn2cc(-c3cnoc3C)nc2c1,33.5%,-1.3%,-0.2%,-12.9%,26.7µM*,-0.6%
CS(=O)(=O)N1CCN(c2ccc([N+](=O)[O-])c(NCc3ccccc3)c2)CC1,1.1%,1.7%,-19.0%,13.1%,-6.4%,5.8%
O=C(N/N=C/c1ccc2cccc(OCc3ccccc3)c2n1)c1ccc(Br)cc1,-5.1%,-0.5%,?,6.0%,8.5%,-1.8%
O=C(O)c1cc(-c2ccc(/C=C3/SC(=S)N(Cc4ccccc4)C3=O)o2)ccc1Cl,0.0%,?,-10.6%,-20.4%,-4.6%,0.0%
Clc1ccc(-c2cc3ccccc3nc2N2CCOCC2)cc1,?,5.9%,-10.6%,?,15µM*,-2.4%
COC(=O)CCC(=O)Nc1cc(S(=O)(=O)Nc2ccc(Cl)cc2)ccc1N1CCOCC1,-3.4%,-6.2%,-7.4%,-16.8%,15µM*,-2.2%
CCOC(=O)c1sc(NNC(=O)c2ccc(F)cc2)nc1C,?,14.3%,-1.0%,3.1%,-3.2%,-1.7%
Brc1ccc(NC2=Nc3ccccc3CC2)cc1,?,-5.6%,1.8%,?,11.9µM*,7.8%
Cc1ccn2c(NC3CCCC3)c(-c3cccs3)nc2c1,?,2.6%,-21.6%,39.8µM*,4.23µM*,-2.8%
SMILES,GLS inhibitor,Mito fusion act,KAT2A inh,VDR inh,PLK1 PBD block,PKM2 activator
COc1ccc(CNc2cc(-c3ccoc3)ncn2)c(OC)c1,.,.,-20.4%,11.2µM*,.,.
O/N=C\c1ccccc1Oc1ccc(F)cc1,2.0%,1.3%,-3.1%,-9.7%,-6.2%,1.5%
COc1ccc(-c2nc3cccc(C)n3c2Nc2ccc(C)cc2)cc1,.,.,.,-8.9%,.,.
COc1ccc(S(=O)(=O)Cc2ccc(C(=O)N3CCCC3)o2)cc1,-2.3%,-4.2%,-1.2%,-16.8%,-4.3%,-4.2%
CC1(CC(=O)N/N=C/c2cc([N+](=O)[O-])c(O)cc2O)OCCO1,0.0%,-4.9%,-6.3%,?,9.47µM*,-4.0%
Cc1c(Br)c(O)c(Br)c(O)c1/C=N/n1c(-c2ccccc2)n[nH]c1=S,?,-0.6%,-4.7%,?,2.99µM*,.
COC(=O)c1ccc2cc(OC)c(OC)cc2c1,2.9%,.,.,.,-11.6%,.
O=C(Cc1ccc(F)cc1)NCC1CCCO1 (stereo unspecified),4.7%,2.2%,-4.0%,-4.8%,-14.6%,-8.2%
Cc1cc2c(c(SCC(N)=O)n1)C(=O)OC2,18.3%,-0.8%,-2.9%,-22.1%,29.9µM*,0.1%
Cc1ccc(NNC(=O)Nc2ccc(Cl)cc2)nn1,12.6%,1.8%,-1.8%,17.8µM*,5.97µM*,-0.4%
Cn1c(NCCCN2CCOCC2)nc2c1c(=O)n(Cc1ccc(Cl)cc1)c(=O)n2C,15.8µM*,-0.4%,-6.0%,11.1%,-18.5%,-1.1%
O=C1C(Cl)=C(Nc2ccccc2)C(=O)c2ccccc21,-0.1%,-0.9%,-8.3%,3.4%,-15.0%,-8.8%
COc1ccc(CCNC(=O)CCc2ccsc2)cc1OC,-14.0%,-7.3%,-0.2%,-3.6%,-5.9%,-3.8%
CCN(CC)S(=O)(=O)c1cccc(C(=O)N[C@H](C(=O)Nc2nc3ccccc3s2)C(C)C)c1,-5.2%,-3.4%,-3.5%,-11.1%,0.8%,-4.2%
CCCn1c(-c2ccc(OC)cc2)nc2c(=O)n(C)c(=O)[nH]c21,-0.9%,-3.2%,-2.7%,4.4%,-0.7%,6.7%
COc1cccc(Oc2cc(Cl)nc(N)n2)c1,-24.7%,1.9%,-2.9%,2.6%,-17.3%,8.5%
CCN(c1ccccc1)c1nc(=O)c2cccnc2s1,-2.3%,3.2%,-5.2%,2.5%,-8.7%,0.1%
